From PubChem BioAssay (Tox21)
Unmarked numbers belong to inactive results. Active and inactive are the calls of the source. Calls follow the shape of the dose curve; as a rule, active = well fitted inhibition curve with a large enough effect in the repeat runs (not every such curve was filed as active); inconclusive = weak or mixed curves; inactive = flat fitted curve, though single readings scatter.
% is scaled to controls: 0 for no effect and ±100 for the full control effect; potency is read from the fitted curve at half-maximal effect.

Each compound was assayed against Thyrotropin-releasing hormone receptor (Homo sapiens) (UniProt P34981) (assay: qHTS assay to identify small molecule antagonists of the thyrotropin-releasing hormone receptor (TRHR) signaling pathway (AID 1346877)). Details: TRHR-HEK293, TRH-induced calcium fluorescence, antagonist mode; series mostly up to 51.3 µM; activity, negative = inhibition: at the top concentration.
Sequence of Thyrotropin-releasing hormone receptor (Homo sapiens) (P34981 whole entry, looked up): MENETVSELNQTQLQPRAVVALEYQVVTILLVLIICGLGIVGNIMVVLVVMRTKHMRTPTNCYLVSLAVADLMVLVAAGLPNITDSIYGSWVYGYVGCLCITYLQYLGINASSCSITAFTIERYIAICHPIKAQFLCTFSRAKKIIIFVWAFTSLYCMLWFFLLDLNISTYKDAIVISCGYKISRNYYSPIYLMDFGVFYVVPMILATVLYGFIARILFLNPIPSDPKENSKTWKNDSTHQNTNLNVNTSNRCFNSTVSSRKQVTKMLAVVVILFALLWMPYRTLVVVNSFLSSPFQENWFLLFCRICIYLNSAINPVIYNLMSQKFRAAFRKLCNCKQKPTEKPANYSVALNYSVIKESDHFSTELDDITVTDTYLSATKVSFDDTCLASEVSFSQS
Text: National Center for Advancing Translational Sciences [NCATS]
NIH Chemical Genomics Center [NCGC]
U.S. Environmental Protection Agency [EPA]
National Institutes of Environmental Health Sciences [NIEHS]
National Toxicology Program [NTP]
U.S. Food and Drug Administration [FDA]
Thyrotropin-releasing hormone (TRH) receptor (TRHR) is a G-protein-coupled receptor which binds the tripeptide thyrotropin releasing hormone. TRHR is found in the brain and, when bound by TRH, acts (through phospholipase C) to increase intracellular inositol trisphosphate. It plays a crucial role in the anterior pituitary where it controls the synthesis and secretion of thyroid stimulating hormone and prolactin. The TRHR-Hek293 assay is a cell-based assay, and it has the potential to screen G protein-coupled receptors. A compound/drug can either activate (agonist) or suppress (antagonist) GPCRs that can be monitored by levels of intracellular calcium. In this assay, the Tox21 10K compound library was screened to identify potential TRHR antagonists.
Tox21 Assay Protocol Summary:
The TRHR-Hek293 cells were dispensed at 1500cells/4uL/well in 1536-well black-clear bottom plates using a Multidrop dispenser. After the assay plates were incubated at a 37 C/5% CO2 incubator for 18 hours, 4 uL of Dye-Loading Solution was added to each well. The plates were incubated at 37 C for 2 hours. For agonist mode, 23 nL of compounds dissolved in DMSO, positive controls or DMSO only was transferred to the assay plate by a pin tool. The fluorescence intensity in the plates was measured using FDSS 7000EX kinetic plate reader for 3 min at 1 sec intervals. For antagonist mode, 23 nL of compounds dissolved in DMSO, positive controls or DMSO only was transferred to the assay plate by a pin tool. After 5 min incubation at room temperature, 1 uL of TRH was added on the top of the cell/compound mixtures to achieve a final agonist concentration of 1 nM. The fluorescence intensity in the plates was measured using FDSS 7000EX kinetic plate reader for 3 min at 1 sec intervals. Each test compound was measured at 15 concentrations and in triplicates.
For `Nc1ccc([N+](=O)[O-])cc1[N+](=O)[O-]`, the “activity, negative = inhibition” value was 2.03%.
With `Sc1ccccc1Cl` the “activity, negative = inhibition” value was -0.316% [at 23.6 µM].
In the case of `CCc1ccc(C(=O)NN(C(=O)c2cc(C)cc(C)c2)C(C)(C)C)cc1`, the “activity, negative = inhibition” value is reported as -0.622%.
`C/C(=C\c1ccccc1)[N+](=O)[O-]` was tested, and the “activity, negative = inhibition” value was -1.53%.
With `O=C(C(Cl)(Cl)Cl)C(Cl)(Cl)Cl` the “activity, negative = inhibition” value was -0.489%.
With `CCCCCCCCOC(=O)c1ccc(C(=O)OCCCCCCCC)c(C(=O)OCCCCCCCC)c1` the “activity, negative = inhibition” value was -0.591%.
For `C=CC[C@]1(O)CC[C@H]2[C@@H]3CCC4=CC(=O)CCC4=C3C=C[C@@]21C`, the “activity, negative = inhibition” value was 4.04% [at 23.6 µM].
With `CCOC(=O)COc1cc(-c2nn(C)c(OC(F)F)c2Cl)c(F)cc1Cl` the “activity, negative = inhibition” value was -1.71%.
In the case of `O=NN1CCCCCC1`, the “activity, negative = inhibition” value is reported as 9.35%.
`CN1C[C@H](CNC(=O)OCc2ccccc2)C[C@@H]2c3cccc4c3c(cn4C)C[C@H]21` was tested, and the “activity, negative = inhibition” value was -0.547% [at 23.6 µM].
`COP(=S)(OC)Oc1ccc([N+](=O)[O-])cc1Cl` was tested, and the “activity, negative = inhibition” value was -10.9%.
With `C[C@]12CC[C@H]3[C@@H](CCC4=CC(=O)CC[C@@H]43)[C@@H]1CC[C@@H]2OC(=O)CCC1CCCCC1` the “activity, negative = inhibition” value was 0.576% [at 23.6 µM].
With `CC(=O)[C@H]1CC[C@H]2[C@@H]3CC[C@H]4C[C@](C)(O)CC[C@]4(C)[C@H]3CC[C@]12C` the “activity, negative = inhibition” value was -2.35% [at 23.6 µM].
With `O=Cc1ccc(Cl)cc1Cl` the “activity, negative = inhibition” value was 9.07%.
With `CNC(C)Cc1ccccc1OC` (stereo not given) the “activity, negative = inhibition” value was 10.1% [at 23.6 µM].
With `CCOc1ccc(C(C)(C)COCc2cccc(Oc3ccccc3)c2)cc1` the “activity, negative = inhibition” value was -2.02%.
For `O=[N+]([O-])c1ccccc1CCl`, the “activity, negative = inhibition” value was -5.74%.
In the case of `Clc1cccc2ccccc12`, the “activity, negative = inhibition” value is reported as -1.91%.
`CCCCC(O)(Cn1cncn1)c1ccc(Cl)cc1Cl` (stereo not given) was tested, and the “activity, negative = inhibition” value was -15.3%.
For `CCCCCCCCCCOC(=O)c1ccccc1C(=O)OCCCCCCCCCC`, the “activity, negative = inhibition” value was 0.127%.
In the case of `C[C@@H]1CC[C@H]2[C@@H](C)C(=O)O[C@@H]3O[C@@]4(C)CC[C@@H]1[C@]32OO4`, the “activity, negative = inhibition” value is reported as 5.64% [at 23.6 µM].
`OC(c1ccc(Cl)cc1)(c1ccc(Cl)cc1)c1cccnc1` was tested, and the “activity, negative = inhibition” value was -15.3%.
With `CCOP(=S)(OCC)SCn1nnc2ccccc2c1=O` the “activity, negative = inhibition” value was -4.33%.
For `CN1C(=O)NC(=O)C(C)(C2=CCCCC2)C1=O` (stereo not given), the “activity, negative = inhibition” value was -3.21% [at 23.6 µM].
With `O=C(NC(=O)c1c(F)cccc1F)Nc1ccc(OC(F)(F)C(F)OC(F)(F)F)c(Cl)c1` (stereo not given) the “activity, negative = inhibition” value was 2.09% [at 23.6 µM].
For `IC(I)=C(I)I`, the Potency was 1.2 µM (active).
In the case of `CCCCC(CC)COP(=O)(Oc1ccccc1)Oc1ccccc1` (stereo not given), the “activity, negative = inhibition” value is reported as -10.6%.
`Cc1ccc(N)cc1C` was tested, and the “activity, negative = inhibition” value was 0.95%.
`NCCCNCCCN` was tested, and the “activity, negative = inhibition” value was 0.85%.
`O=C1NCN(c2ccccc2)C12CCN(CCCOc1ccc(F)cc1)CC2` was tested, and the Potency was 6.58 µM (active).
In the case of `Brc1ccccc1`, the “activity, negative = inhibition” value is reported as -0.674%.
`CCOC(=O)C(Cl)C(C)=O` (stereo not given) was tested, and the “activity, negative = inhibition” value was 0.85%.
In the case of `CO/N=C(/C(=O)OC)c1ccccc1COc1ccccc1C`, the “activity, negative = inhibition” value is reported as -15%.
With `Cc1cc(=O)[nH]o1` the “activity, negative = inhibition” value was 1.15%.
For `O=C1c2ccccc2C(=O)C1C(=O)C(c1ccccc1)c1ccccc1`, the “activity, negative = inhibition” value was -7.21% [at 23.6 µM].
In the case of `O=C(O)C(F)(F)C(F)(F)C(F)(F)C(F)(F)C(F)(F)C(F)(F)C(F)(F)C(F)(F)C(F)(F)C(F)(F)F`, the “activity, negative = inhibition” value is reported as 5.05%.
With `C=CC(C)=O` the “activity, negative = inhibition” value was 1.89%.
For `NC(=O)C(Cl)(Cl)Cl`, the “activity, negative = inhibition” value was -2.48%.
With `c1cc2ccc3cccc4ccc(c1)c2c34` the “activity, negative = inhibition” value was 2.06%.
`CCCCCCC#N` was tested, and the “activity, negative = inhibition” value was -0.181%.
